In the library only some 7.3% were active in any assay of this set; here they are far more common.
SMN2 splice up = qHTS Assay for Enhancers of SMN2 Splice Variant Expression. hit rate 2.8% among 210,000. HEK293 SMN2-luciferase splicing reporter, luminescence, 30-36 h. AID 1458, 2008. Potency, µM (highest dose often 46.1 µM), actives largely listed as activators; note: nearly all actives have a fitted effect of over 55% in size
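qHTS luciferase splicing reporter: luminescence rises when SMN2 exon 7 is included in transfected HEK293 cells. Compound exposure lasted 30-36 h at 37C, with 4.5 mM final sodium butyrate as control, followed by a ONE-Glo read.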
ELG1 genotox = qHTS screen for small molecules that induce genotoxicity in human embryonic kidney (HEK293T) cells expressing luciferase-tagged ELG1; HEK293T ELG1-luciferase reporter, luminescence, 16 h; Potency, µM (titrated, usually from 46 µM), usual class: activators; hit rate 1.3% among 330,000; AID 504466, 2011; note: nearly all actives have a fitted effect of over 60% in size
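Screening used a luciferase reporter fused to human ELG1 in HEK293T cells. Luminescence was read on a CCD plate imager after 16 hr exposure and 30 min ONE-Glo incubation.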
Rab9 promoter act = qHTS Assay for Rab9 Promoter Activators; Huh7 Rab9 promoter-luciferase reporter, luminescence, 24 h; Potency, µM (series often up to 9.22 µM), hits mostly activators; hit rate 2.8% among 320,000; AID 485297, 2010; note: nearly all actives have a fitted effect of over 60% in size
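Cells were plated at 1500 per well in reduced-serum medium with 10% FBS and left 2 h. Compound in DMSO was then added for 24 h at 37 °C. Reporter signal was read by luminescence after 10 min with luciferase detection reagent.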
FLuc modulator = qHTS profiling assay for firefly luciferase inhibitor/activator using purifed enzyme and Km concentrations of substrates (counterscreen for miR-21 project). AID 588342, 2011. purified FLuc, Km substrates, luminescence inhibition. Luciferin 4-monooxygenase (Photinus pyralis), P08659. Potency, µM (titrated, usually from 57.5 µM), hits mostly inhibitors. hit rate 6.9% among 360,000; note: nearly all actives have a fitted effect of over 55% in size
Target sequence (P08659 whole entry, looked up): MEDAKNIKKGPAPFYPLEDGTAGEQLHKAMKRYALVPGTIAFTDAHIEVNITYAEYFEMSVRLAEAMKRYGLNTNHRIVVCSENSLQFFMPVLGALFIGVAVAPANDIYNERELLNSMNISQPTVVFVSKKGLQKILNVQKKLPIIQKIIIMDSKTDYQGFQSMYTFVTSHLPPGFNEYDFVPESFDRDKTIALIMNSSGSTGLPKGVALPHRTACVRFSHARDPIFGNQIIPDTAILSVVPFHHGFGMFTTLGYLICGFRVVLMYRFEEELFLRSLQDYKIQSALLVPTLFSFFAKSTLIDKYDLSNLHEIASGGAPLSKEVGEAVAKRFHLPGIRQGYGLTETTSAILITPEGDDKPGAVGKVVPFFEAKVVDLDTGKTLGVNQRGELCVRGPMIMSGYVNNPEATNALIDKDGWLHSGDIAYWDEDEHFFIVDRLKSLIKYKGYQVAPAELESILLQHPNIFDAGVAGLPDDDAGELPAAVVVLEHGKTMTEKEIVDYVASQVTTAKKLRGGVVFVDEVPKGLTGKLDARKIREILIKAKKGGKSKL
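Purified P. pyralis luciferase, 10 nM final, with Km-level 10 uM D-luciferin and 10 uM ATP in 50 mM Tris acetate pH 7.5, 10 mM Mg acetate, 0.01% Tween-20, 0.05% BSA; 6-point qHTS titration about 60 µM downward; luminescence read.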
NPC1 prom act = qHTS Assay for NPC1 Promoter Activators; Huh7 NPC1 promoter luciferase reporter, 24 h; Potency, µM (titrated, usually from 9.22 µM), actives largely listed as activators; hit rate 2.4% among 320,000; AID 485313, 2010; note: nearly all actives have a fitted effect of over 60% in size
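Readout is luciferase luminescence, reflecting NPC1 promoter activation in stably transfected Huh7 cells after 24 h compound exposure at 37 °C in reduced-serum medium with 10% FBS.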
uPA generation = qHTS for Inhibitors of Cell Surface uPA Generation; Potency, µM (highest dose often 38.3 µM), most hits filed as inhibitors; AID 540303, 2011; hit rate 0.31% among 330,000; cell surface uPA generation assay, qHTS; active = well fitted inhibition curve with a large enough effect; inconclusive = small, poorly fitted or top-dose-only effect; inactive = no such curve, though single readings can be large or run the other way; tested in mouse RAW 264.7 cells; note: nearly all actives have a fitted effect of over 55% in size
Numbers stand for hits; – = inactive; ? = inconclusive; · = no result given; [ ] = remark or other dose. Unless noted, calls come from the whole dose curve; as a rule, active = well fitted curve in the direction sought with a large enough effect; inconclusive = small, poorly fitted or top-dose-only effect, or another doubt; inactive = no such curve, though single readings can be large; an effect the other way counts as inactive or inconclusive.

SMILES | SMN2 splice up | ELG1 genotox | Rab9 promoter act | FLuc modulator | NPC1 prom act | uPA generation
Clc1ccc(N/N=C/c2ccncc2)cc1Cl | 13µM | ? | ? | ? | ? | –
CCOc1ccc(C(=O)Nc2ccccc2-c2ccccc2)cc1Cl | – | – | – | – | – | ·
Cc1nc2c(-c3ccccc3)cnn2c(N)c1-c1ccccc1 | · | ? | – | 0.213µM | ? | –
Fc1cccc(/C=N/Nc2ccc3ccccc3n2)c1 | 2.51µM | ? | ? | 0.477µM | 1.12µM | –
CC(=O)n1c2ccccc2c2c1c1ccccc1n2C | – | – | – | – | – | –
COc1cccc(/C=C/C(=O)c2ccc(NC3=NCCCS3)cc2)c1 | – | ? | – | 11µM | – | –
COc1cccc(/C=N/NC(=O)c2ccc3nc[nH]c3c2)c1O | · | – | – | 19µM | – | –
COc1ccc(-c2cc(C(=O)NCc3ccco3)c3ccccc3n2)cc1 | · | – | – | 6.75µM | – | ?
O=S(=O)(c1ccc(Br)cc1)c1nc(-c2cccs2)oc1SCc1ccccc1F | – | · | · | – | · | ·
Nc1ccc2nc(-c3ccccc3)sc2c1 | 0.501µM | · | · | 0.301µM | · | –
Cn1c(/C=C/c2ccc(Br)cc2)nc2ccccc2c1=O | · | ? | ? | ? | 3.5µM | –
N#C/C(=C/c1cccs1)c1ccccn1 | · | ? | 4.5µM | 12µM | 2.8µM | –
c1ccc(OCc2nc3ccccc3s2)cc1 | 13µM | ? | 2.8µM | 3.4µM | 2.5µM | –
CC(=O)c1cccc2c(O)c(C3=Nc4ccccc4C3=O)[nH]c12 | 0.56µM | ? | 0.63µM | 3.4µM | 2.8µM | –
Cc1ccc2nc(-c3ccc(NC(=O)COc4ccccc4)cc3)sc2c1 | 1.3µM | · | · | 3µM | · | ·
COc1ccccc1NC(=O)C1Cc2ccccc2CN1C(=O)c1ccco1 (configuration not stated) | · | – | – | – | – | –
CC(/C=C1\SC(=S)N(CCCC(=O)Nc2ccc(C(=O)O)cc2)C1=O)=C\c1ccccc1 | – | – | – | 13µM | – | –
Cc1ccc(C(=O)Nc2nc3ccc(S(=O)(=O)N4CCCC4)cc3s2)cc1 | · | · | · | – | · | ·
COc1ccc(NC(=O)/C=C/c2cccc(F)c2)cn1 | 11µM | ? | 2.2µM | 7.6µM | 2µM | –
Cc1cc(C)cc(C(=O)Nc2nc3ccccc3[nH]2)c1 | · | ? | ? | 11µM | 2.5µM | –
Nc1c(Cl)ncnc1N/N=C/c1ccnc2ccccc12 | – | – | ? | ? | – | –
COc1ccc(-c2cc3ccc(O)c(CN4CCN(CCO)CC4)c3oc2=O)cc1OC | · | · | · | – | · | ·
O=C(Nc1ccc(O)cc1)/C(=C\C=C\c1ccccc1)NC(=O)c1ccccc1 | · | – | – | 9.5µM | – | –
COc1ccc(NC2=Nc3ccccc3CC2)cc1 | 13µM | 4.5µM | 1.6µM | 11µM | 2.8µM | –
N/C(=N\OC(=O)CCC1CCCC1)c1ccc(Br)cc1 | · | – | – | ? | – | –
SMILES | SMN2 splice up | ELG1 genotox | Rab9 promoter act | FLuc modulator | NPC1 prom act | uPA generation
CN(C(=O)CSc1nc2ccc(NC(=O)COc3ccccc3Cl)cc2s1)c1ccccc1 | · | · | · | – | · | ·
COc1ccc(C(=O)Nn2c(CCC(=O)O)ccc2-c2ccc(C)cc2)cc1OC | · | – | – | – | – | –
Cc1ccccc1Nc1c(-c2cccnc2)nc2cccc(C)n12 | – | – | – | – | – | –
Cc1[nH]n(-c2ccccc2)c(=O)c1N=Nc1ccc2c(c1)OCCO2 | 18µM | ? | 4µM | 6µM | ? | –
Cc1ccc2nc(NC(=O)CSc3nc4ccccc4o3)sc2c1 | – | ? | – | – | – | –
Cc1ccc(CCNC(=O)CCc2cn(Cc3ccccc3C)c3ccccc23)cc1 | · | · | · | – | · | ·
O=C(Nc1cc(S(=O)(=O)N2CCOCC2)ccc1N1CCOCC1)c1cccs1 | · | – | – | · | – | –
COc1ccc(-c2noc(COc3ccc4c(c3)OCO4)n2)cc1 | – | – | – | – | – | –
CCNC(=O)NC(=O)COC(=O)CCCSc1nc2ccccc2s1 | – | – | – | 19µM | – | –
CCOc1cc2sc(N3CCC(C(=O)Nc4ccccc4C(=O)OC)CC3)nc2cc1Br | – | · | · | – | · | ·
O=C(CCC1CCCN(c2ncccn2)C1)NCc1ccc(F)c(F)c1 (configuration not stated) | · | – | – | – | – | –
C[C@H]1/C=C\CC(=O)NCc2cccc(c2)CNC(=O)N[C@H]1c1ccccc1 | – | · | · | · | · | ·
O=c1c2cnn(-c3ccccc3)c2ncn1Cc1cccnc1 | – | – | – | – | – | –
Cc1cc(C)cc(OCC(=O)Nc2ccc(-c3nc4ccccc4o3)cc2)c1 | 6.3µM | · | · | – | · | ·
O=C(Nc1sc2c(c1C(=O)O)CCC2)c1ccccc1 | 10µM | – | ? | 15µM | – | –
O=C(/C=C/c1ccco1)NC(=S)Nc1ccccn1 | ? | – | 2.82µM | 13.5µM | 3.16µM | –
CCCOc1ccc(N/C=C/C(=O)c2ccc(OC)c(OC)c2)cc1 | · | – | – | ? | – | –
Oc1ccc(N=C/C=C/c2ccc(Br)cc2)cc1-c1nc2ccccc2s1 | –[1.84 µM] | ? | ? | 7.6µM | 3.2µM | ·
CC1(C)CC(=O)C(N=Nc2ccc(F)cc2)=C(O)C1 | · | ? | – | 15µM | – | –
O=C(COc1ccccc1)Nc1nnc(-c2ccc(F)cc2)o1 | · | – | – | – | – | –
COc1cc(NC(=O)CSc2ccc(-c3sc(-c4ccccc4)nc3C)nn2)cc(OC)c1 | · | · | · | – | · | ·
Cc1[nH]c2ccccc2c1/C=N/NC(=O)c1cc(C(C)(C)C)[nH]n1 | · | – | – | 12µM | – | –
COc1ccc(OC)c(/C=N/NC(=O)c2[nH]ncc2Br)c1 | · | – | – | – | – | –
COc1ccc(NC(=O)Cn2c(=O)n(-c3ccc(C)cc3)c(=O)c3c2cnn3C)cc1 | – | · | · | – | · | ·
Cc1ccc(Nc2c3c(nc4ccccc24)CCC3)cc1F | – | · | · | – | · | ·
SMILES | SMN2 splice up | ELG1 genotox | Rab9 promoter act | FLuc modulator | NPC1 prom act | uPA generation
CCOc1ccc(CCNC(=O)c2cccc(-n3c(C)nc4cccnc43)c2C)cc1 | · | · | · | – | · | ·
CCn1c(SC(C)C(=O)Nc2ccc3c(c2)OCCO3)nnc1C1CC1 (configuration not stated) | · | – | – | 24µM | – | –
O=[N+]([O-])c1ccccc1N/N=C/c1ccc2c(c1)OCO2 | 2.8µM | 2.9µM | 0.32µM | 0.48µM | 0.5µM | –
O=c1oc2ccc(Cl)cc2cc1-c1nnc(Nc2cccc(C(F)(F)F)c2)s1 | – | – | – | ? | – | –
O=C(CSc1ncccc1C(=O)Oc1ccccc1Cl)Nc1ccc(C(F)(F)F)cc1Cl | · | · | · | – | · | ·
O=c1c2ccccc2nnn1CSc1ncnc2ccccc12 | ? | – | – | ? | – | –
Cc1ccc(/C(N)=N/OC(=O)c2cccs2)cc1 | –[1.84 µM] | 15µM | 4.5µM | 1.9µM | ? | –

Source: PubChem BioAssay (National Center for Advancing Translational Sciences (NCATS))
